Laboratory results as given in PMC7862700, “An all-to-all approach to the identification of sequence-specific readers for epigenetic DNA modifications on cytosine”.

Assays:
Assay in all cases: DAPPL (digital affinity profiling via proximity ligation, sequencing); 10 mM Tris-HCl pH 7.5, 50 mM NaCl, 1 mM DTT, 4% glycerol, room temperature, 30 min; GST-TFs on glutathione beads, 16-mer random dsDNA library, 0.1% formaldehyde crosslink after washing; high values mean tight binding
Conditions in all cases: protein: recombinant; tags: N-terminal GST; dsDNA, one strand shown
[1] = target: T1, FEV (Homo sapiens, UniProt Q99581 1-238)
T1 sequence: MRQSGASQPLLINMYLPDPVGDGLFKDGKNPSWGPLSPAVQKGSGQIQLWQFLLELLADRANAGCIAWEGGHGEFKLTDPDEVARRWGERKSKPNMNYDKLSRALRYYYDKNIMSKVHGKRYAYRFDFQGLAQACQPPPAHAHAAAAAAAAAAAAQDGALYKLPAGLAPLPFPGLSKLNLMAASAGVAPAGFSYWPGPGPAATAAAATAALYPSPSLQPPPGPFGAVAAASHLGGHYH
Summary of the method: (§1)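 Pools of DNA-barcoded human transcription factors, expressed in yeast as GST fusions on glutathione beads and combined with a tag-only sample, were incubated with 200 nmole of a 16-mer random double-stranded DNA library. Incubation took 30 min at room temperature in Tris/NaCl/DTT/glycerol buffer and was followed by washing, 0.1% formaldehyde crosslinking, proximity ligation (BsaI/T4 ligase, 1 h, 37 °C), PCR amplification and sequencing on an Illumina NextSeq500. Binding signal is the ratio of a hexamer's read frequency for a factor to its frequency for the tag-only sample.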

[2] = target: ETV5 (Homo sapiens, UniProt P41161 1-510)
Summary of the method: as §1

[3] = target: T2, SPIC (Homo sapiens, UniProt Q8N5J4 1-248)
T2 sequence: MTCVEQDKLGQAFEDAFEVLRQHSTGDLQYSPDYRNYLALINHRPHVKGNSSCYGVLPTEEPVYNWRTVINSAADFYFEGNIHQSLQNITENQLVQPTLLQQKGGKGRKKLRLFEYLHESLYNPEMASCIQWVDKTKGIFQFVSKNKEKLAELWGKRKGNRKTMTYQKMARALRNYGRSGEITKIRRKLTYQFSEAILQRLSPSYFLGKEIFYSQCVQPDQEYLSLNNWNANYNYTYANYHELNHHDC
Summary of the method: as §1

[4] = target: ELF4 (Homo sapiens, UniProt Q99607 1-663)
Summary of the method: as §1

[5] = target: T3, ELK4 (Homo sapiens, UniProt P28324-2 1-405)
T3 sequence: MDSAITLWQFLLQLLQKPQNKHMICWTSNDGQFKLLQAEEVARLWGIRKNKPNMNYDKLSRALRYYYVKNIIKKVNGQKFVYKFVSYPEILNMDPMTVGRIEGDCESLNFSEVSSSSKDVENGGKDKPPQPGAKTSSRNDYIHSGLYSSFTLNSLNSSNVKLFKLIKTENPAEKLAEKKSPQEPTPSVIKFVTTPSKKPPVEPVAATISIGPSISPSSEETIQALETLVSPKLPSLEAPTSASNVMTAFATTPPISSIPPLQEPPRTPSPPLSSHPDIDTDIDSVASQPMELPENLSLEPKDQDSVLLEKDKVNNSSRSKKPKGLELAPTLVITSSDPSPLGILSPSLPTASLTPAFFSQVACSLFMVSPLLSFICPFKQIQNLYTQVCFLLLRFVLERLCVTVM
Summary of the method: as §1

[6] = target: T4, ELF3 (Homo sapiens, UniProt P78545 1-371)
T4 sequence: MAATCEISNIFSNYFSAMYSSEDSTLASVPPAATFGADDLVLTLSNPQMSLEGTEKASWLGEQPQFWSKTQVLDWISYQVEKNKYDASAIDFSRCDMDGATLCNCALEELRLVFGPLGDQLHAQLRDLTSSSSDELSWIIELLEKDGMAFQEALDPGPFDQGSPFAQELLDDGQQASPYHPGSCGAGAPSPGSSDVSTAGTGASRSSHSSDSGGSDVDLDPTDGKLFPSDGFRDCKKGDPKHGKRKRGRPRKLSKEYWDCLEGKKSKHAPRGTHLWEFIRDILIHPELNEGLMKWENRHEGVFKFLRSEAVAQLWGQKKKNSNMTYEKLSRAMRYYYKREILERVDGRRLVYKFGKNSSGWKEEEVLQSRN
Summary of the method: as §1

[7] = target: ETV1 (Homo sapiens, UniProt P50549 1-477)
Summary of the method: as §1

[8] = target: T5, ETV2 (Homo sapiens, UniProt O00321 1-342)
T5 sequence: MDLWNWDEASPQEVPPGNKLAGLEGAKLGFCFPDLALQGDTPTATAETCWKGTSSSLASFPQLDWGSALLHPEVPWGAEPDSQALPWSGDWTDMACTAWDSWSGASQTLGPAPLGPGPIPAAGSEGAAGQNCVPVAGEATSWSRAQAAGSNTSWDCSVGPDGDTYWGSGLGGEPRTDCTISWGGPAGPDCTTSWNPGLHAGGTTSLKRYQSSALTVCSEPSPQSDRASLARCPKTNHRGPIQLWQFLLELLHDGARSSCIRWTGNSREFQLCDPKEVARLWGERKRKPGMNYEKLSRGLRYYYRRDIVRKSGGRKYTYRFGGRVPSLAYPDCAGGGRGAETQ
Summary of the method: as §1

[9] = target: CRX (Homo sapiens, UniProt O43186 1-299)
Summary of the method: as §1

Chain of CRX (O43186 whole entry): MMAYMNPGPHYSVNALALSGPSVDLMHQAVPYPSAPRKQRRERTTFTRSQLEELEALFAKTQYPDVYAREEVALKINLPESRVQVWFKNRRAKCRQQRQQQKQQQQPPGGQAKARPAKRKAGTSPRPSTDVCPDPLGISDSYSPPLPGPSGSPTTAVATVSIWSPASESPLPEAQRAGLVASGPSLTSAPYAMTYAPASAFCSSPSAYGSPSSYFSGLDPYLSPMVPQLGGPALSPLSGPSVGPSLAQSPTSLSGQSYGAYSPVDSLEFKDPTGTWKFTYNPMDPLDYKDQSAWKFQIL
Chain of ETV5 (P41161 whole entry): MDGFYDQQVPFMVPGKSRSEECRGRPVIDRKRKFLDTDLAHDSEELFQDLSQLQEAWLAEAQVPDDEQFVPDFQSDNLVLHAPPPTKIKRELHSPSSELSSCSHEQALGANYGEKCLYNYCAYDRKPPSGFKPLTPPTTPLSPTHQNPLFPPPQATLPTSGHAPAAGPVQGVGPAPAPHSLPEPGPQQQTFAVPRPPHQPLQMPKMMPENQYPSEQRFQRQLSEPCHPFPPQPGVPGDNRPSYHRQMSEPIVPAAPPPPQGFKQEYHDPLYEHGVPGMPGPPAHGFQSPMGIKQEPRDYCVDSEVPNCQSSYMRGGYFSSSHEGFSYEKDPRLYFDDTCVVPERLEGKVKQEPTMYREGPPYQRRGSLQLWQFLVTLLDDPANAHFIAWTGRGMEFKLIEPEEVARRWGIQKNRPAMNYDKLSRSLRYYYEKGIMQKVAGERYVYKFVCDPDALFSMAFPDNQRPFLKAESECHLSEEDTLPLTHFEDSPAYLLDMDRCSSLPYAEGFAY
Chain of ELF4 (Q99607 whole entry): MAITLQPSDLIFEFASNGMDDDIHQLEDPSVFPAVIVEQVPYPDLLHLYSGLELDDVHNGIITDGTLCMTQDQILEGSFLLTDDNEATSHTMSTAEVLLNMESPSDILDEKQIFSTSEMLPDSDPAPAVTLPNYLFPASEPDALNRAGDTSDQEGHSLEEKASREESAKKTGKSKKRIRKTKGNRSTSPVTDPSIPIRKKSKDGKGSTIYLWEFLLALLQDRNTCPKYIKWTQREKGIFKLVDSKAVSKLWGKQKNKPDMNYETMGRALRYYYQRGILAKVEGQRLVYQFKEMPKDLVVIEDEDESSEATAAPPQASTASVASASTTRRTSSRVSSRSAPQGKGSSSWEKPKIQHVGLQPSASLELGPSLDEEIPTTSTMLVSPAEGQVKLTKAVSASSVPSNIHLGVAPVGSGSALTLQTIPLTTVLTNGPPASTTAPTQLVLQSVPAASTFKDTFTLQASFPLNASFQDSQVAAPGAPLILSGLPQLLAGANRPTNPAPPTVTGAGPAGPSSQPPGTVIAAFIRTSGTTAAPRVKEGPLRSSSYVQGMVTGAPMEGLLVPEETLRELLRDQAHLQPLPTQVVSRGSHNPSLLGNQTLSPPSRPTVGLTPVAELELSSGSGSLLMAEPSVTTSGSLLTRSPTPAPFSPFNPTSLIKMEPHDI
Chain of ETV1 (P50549 whole entry): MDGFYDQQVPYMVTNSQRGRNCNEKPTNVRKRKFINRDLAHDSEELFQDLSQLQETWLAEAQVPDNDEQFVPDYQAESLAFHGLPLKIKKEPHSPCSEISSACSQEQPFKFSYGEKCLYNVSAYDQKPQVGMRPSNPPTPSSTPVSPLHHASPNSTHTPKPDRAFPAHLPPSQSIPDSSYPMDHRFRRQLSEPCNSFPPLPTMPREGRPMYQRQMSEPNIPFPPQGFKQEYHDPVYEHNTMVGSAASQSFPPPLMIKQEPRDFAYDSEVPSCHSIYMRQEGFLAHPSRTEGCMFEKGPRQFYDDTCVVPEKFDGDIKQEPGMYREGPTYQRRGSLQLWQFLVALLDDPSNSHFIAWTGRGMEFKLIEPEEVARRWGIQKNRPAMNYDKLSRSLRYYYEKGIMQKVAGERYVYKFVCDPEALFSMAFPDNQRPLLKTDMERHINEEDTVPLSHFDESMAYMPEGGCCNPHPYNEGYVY

Row | Sequence | binding signal [1] | binding signal [2] | binding signal [3] | binding signal [4] | binding signal [5] | binding signal [6] | binding signal [7] | binding signal [8] | binding signal [9]
1 | CCAATG | 1.1 fold enrichment (6-mer frequency, TF over GST control) | 1.03 fold enrichment (6-mer frequency, TF over GST control) | 1.03 fold enrichment (6-mer frequency, TF over GST control) | 1.13 fold enrichment (6-mer frequency, TF over GST control) | 1.13 fold enrichment (6-mer frequency, TF over GST control) | 1.05 fold enrichment (6-mer frequency, TF over GST control) | 1.06 fold enrichment (6-mer frequency, TF over GST control) |  | 
2 | ATGTGT | 1.02 fold enrichment (6-mer frequency, TF over GST control) | 1.16 fold enrichment (6-mer frequency, TF over GST control) | 1.17 fold enrichment (6-mer frequency, TF over GST control) | 1.08 fold enrichment (6-mer frequency, TF over GST control) | 1.05 fold enrichment (6-mer frequency, TF over GST control) |  | 1.18 fold enrichment (6-mer frequency, TF over GST control) | 1.11 fold enrichment (6-mer frequency, TF over GST control) | 
3 | GCTGGC | 1.06 fold enrichment (6-mer frequency, TF over GST control) | 1.02 fold enrichment (6-mer frequency, TF over GST control) | 1.12 fold enrichment (6-mer frequency, TF over GST control) | 1.15 fold enrichment (6-mer frequency, TF over GST control) | 1.1 fold enrichment (6-mer frequency, TF over GST control) |  |  | 1.07 fold enrichment (6-mer frequency, TF over GST control) | 
4 | CCGTAT | 1.14 fold enrichment (6-mer frequency, TF over GST control) | 1.23 fold enrichment (6-mer frequency, TF over GST control) | 1.29 fold enrichment (6-mer frequency, TF over GST control) | 1.17 fold enrichment (6-mer frequency, TF over GST control) | 1.27 fold enrichment (6-mer frequency, TF over GST control) |  | 1.19 fold enrichment (6-mer frequency, TF over GST control) | 1.34 fold enrichment (6-mer frequency, TF over GST control) | 1 fold enrichment (6-mer frequency, TF over GST control)
5 | GTTTGG | 1.06 fold enrichment (6-mer frequency, TF over GST control) | 1.03 fold enrichment (6-mer frequency, TF over GST control) | 1.24 fold enrichment (6-mer frequency, TF over GST control) | 1.03 fold enrichment (6-mer frequency, TF over GST control) | 1.08 fold enrichment (6-mer frequency, TF over GST control) |  | 1.07 fold enrichment (6-mer frequency, TF over GST control) | 1.06 fold enrichment (6-mer frequency, TF over GST control) | 
6 | GGTCCC | 1.1 fold enrichment (6-mer frequency, TF over GST control) | 1.13 fold enrichment (6-mer frequency, TF over GST control) | 1.18 fold enrichment (6-mer frequency, TF over GST control) | 1.16 fold enrichment (6-mer frequency, TF over GST control) | 1.29 fold enrichment (6-mer frequency, TF over GST control) |  | 1.3 fold enrichment (6-mer frequency, TF over GST control) | 1.16 fold enrichment (6-mer frequency, TF over GST control) | 
7 | ACGCAC | 1.05 fold enrichment (6-mer frequency, TF over GST control) | 1.09 fold enrichment (6-mer frequency, TF over GST control) | 1.01 fold enrichment (6-mer frequency, TF over GST control) | 1.05 fold enrichment (6-mer frequency, TF over GST control) | 1.06 fold enrichment (6-mer frequency, TF over GST control) |  | 1.1 fold enrichment (6-mer frequency, TF over GST control) | 1.22 fold enrichment (6-mer frequency, TF over GST control) | 
8 | GTTACA | 1.18 fold enrichment (6-mer frequency, TF over GST control) | 1.16 fold enrichment (6-mer frequency, TF over GST control) | 1.14 fold enrichment (6-mer frequency, TF over GST control) | 1.11 fold enrichment (6-mer frequency, TF over GST control) | 1.26 fold enrichment (6-mer frequency, TF over GST control) | 1.15 fold enrichment (6-mer frequency, TF over GST control) | 1.11 fold enrichment (6-mer frequency, TF over GST control) |  | 
9 | CGTATG |  | 1.09 fold enrichment (6-mer frequency, TF over GST control) | 1.07 fold enrichment (6-mer frequency, TF over GST control) | 1.04 fold enrichment (6-mer frequency, TF over GST control) | 1 fold enrichment (6-mer frequency, TF over GST control) |  | 1.04 fold enrichment (6-mer frequency, TF over GST control) | 1.09 fold enrichment (6-mer frequency, TF over GST control) | 
10 | TGGTCC | 1.12 fold enrichment (6-mer frequency, TF over GST control) | 1.23 fold enrichment (6-mer frequency, TF over GST control) | 1.32 fold enrichment (6-mer frequency, TF over GST control) | 1.22 fold enrichment (6-mer frequency, TF over GST control) | 1.29 fold enrichment (6-mer frequency, TF over GST control) |  | 1.2 fold enrichment (6-mer frequency, TF over GST control) | 1.23 fold enrichment (6-mer frequency, TF over GST control) | 
11 | CGGTAT | 1.08 fold enrichment (6-mer frequency, TF over GST control) | 1.06 fold enrichment (6-mer frequency, TF over GST control) | 1.08 fold enrichment (6-mer frequency, TF over GST control) | 1.06 fold enrichment (6-mer frequency, TF over GST control) | 1.03 fold enrichment (6-mer frequency, TF over GST control) |  | 1.09 fold enrichment (6-mer frequency, TF over GST control) | 1.31 fold enrichment (6-mer frequency, TF over GST control) | 
12 | CCCATG | 1.06 fold enrichment (6-mer frequency, TF over GST control) | 1.09 fold enrichment (6-mer frequency, TF over GST control) | 1.02 fold enrichment (6-mer frequency, TF over GST control) | 1.12 fold enrichment (6-mer frequency, TF over GST control) | 1.18 fold enrichment (6-mer frequency, TF over GST control) |  | 1.01 fold enrichment (6-mer frequency, TF over GST control) | 1.02 fold enrichment (6-mer frequency, TF over GST control) | 
13 | ACACTG | 1.01 fold enrichment (6-mer frequency, TF over GST control) | 1.07 fold enrichment (6-mer frequency, TF over GST control) | 1.3 fold enrichment (6-mer frequency, TF over GST control) | 1.03 fold enrichment (6-mer frequency, TF over GST control) | 1.14 fold enrichment (6-mer frequency, TF over GST control) |  | 1.15 fold enrichment (6-mer frequency, TF over GST control) | 1.04 fold enrichment (6-mer frequency, TF over GST control) | 
14 | CAACGC | 1.06 fold enrichment (6-mer frequency, TF over GST control) | 1.01 fold enrichment (6-mer frequency, TF over GST control) | 1.1 fold enrichment (6-mer frequency, TF over GST control) | 1.11 fold enrichment (6-mer frequency, TF over GST control) | 1.03 fold enrichment (6-mer frequency, TF over GST control) |  | 1.05 fold enrichment (6-mer frequency, TF over GST control) | 1.1 fold enrichment (6-mer frequency, TF over GST control) | 
15 | ACACTC | 1.12 fold enrichment (6-mer frequency, TF over GST control) | 1.04 fold enrichment (6-mer frequency, TF over GST control) | 1.01 fold enrichment (6-mer frequency, TF over GST control) | 1.14 fold enrichment (6-mer frequency, TF over GST control) | 1.19 fold enrichment (6-mer frequency, TF over GST control) |  | 1.07 fold enrichment (6-mer frequency, TF over GST control) | 1.11 fold enrichment (6-mer frequency, TF over GST control) | 
16 | GCCAAT | 1.03 fold enrichment (6-mer frequency, TF over GST control) | 1.09 fold enrichment (6-mer frequency, TF over GST control) | 1.05 fold enrichment (6-mer frequency, TF over GST control) | 1.12 fold enrichment (6-mer frequency, TF over GST control) | 1.01 fold enrichment (6-mer frequency, TF over GST control) | 1.2 fold enrichment (6-mer frequency, TF over GST control) | 1.13 fold enrichment (6-mer frequency, TF over GST control) |  | 
17 | ATGTTG | 1.21 fold enrichment (6-mer frequency, TF over GST control) | 1.3 fold enrichment (6-mer frequency, TF over GST control) | 1.1 fold enrichment (6-mer frequency, TF over GST control) | 1.2 fold enrichment (6-mer frequency, TF over GST control) | 1.25 fold enrichment (6-mer frequency, TF over GST control) | 1.11 fold enrichment (6-mer frequency, TF over GST control) | 1.32 fold enrichment (6-mer frequency, TF over GST control) |  | 1.04 fold enrichment (6-mer frequency, TF over GST control)
18 | TTGGGT | 1.07 fold enrichment (6-mer frequency, TF over GST control) | 1.04 fold enrichment (6-mer frequency, TF over GST control) | 1.07 fold enrichment (6-mer frequency, TF over GST control) | 1.08 fold enrichment (6-mer frequency, TF over GST control) | 1.09 fold enrichment (6-mer frequency, TF over GST control) | 1.14 fold enrichment (6-mer frequency, TF over GST control) | 1.06 fold enrichment (6-mer frequency, TF over GST control) |  | 1.07 fold enrichment (6-mer frequency, TF over GST control)
19 | ACGGCC | 1.06 fold enrichment (6-mer frequency, TF over GST control) | 1.14 fold enrichment (6-mer frequency, TF over GST control) | 1.03 fold enrichment (6-mer frequency, TF over GST control) | 1.15 fold enrichment (6-mer frequency, TF over GST control) | 1.06 fold enrichment (6-mer frequency, TF over GST control) |  | 1.05 fold enrichment (6-mer frequency, TF over GST control) | 1.01 fold enrichment (6-mer frequency, TF over GST control) | 
